Experimental data as given in PubChem BioAssay (NCATS).
Results filed as inconclusive are left out. Where a call stands in place of a potency, no number is given. Calls of active or inactive are those of the source. Calls follow the shape of the dose curve; as a rule, active = well fitted inhibition curve with a large enough effect; inconclusive = small, poorly fitted or top-dose-only effect; inactive = flat fitted curve, though single readings scatter.

Biological target: Luciferin 4-monooxygenase (Photinus pyralis) (UniProt P08659)
Assay: Biochemical firefly luciferase enzyme assay for NPC (AID 624030); also: nearly all actives have a fitted effect of over 70% in size
Outline: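 Direct inhibition of firefly luciferase enzyme (10 nM final, 50 mM Tris Acetate) assessed by luminescence within 5 minutes. Percent activity scaled between DMSO and PTC124 positive control, with concentration-effect curves classified by fit quality and response.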
Potency is read from the fitted curve at half-maximal effect.

Sequence of Luciferin 4-monooxygenase (Photinus pyralis) (P08659 whole entry, looked up): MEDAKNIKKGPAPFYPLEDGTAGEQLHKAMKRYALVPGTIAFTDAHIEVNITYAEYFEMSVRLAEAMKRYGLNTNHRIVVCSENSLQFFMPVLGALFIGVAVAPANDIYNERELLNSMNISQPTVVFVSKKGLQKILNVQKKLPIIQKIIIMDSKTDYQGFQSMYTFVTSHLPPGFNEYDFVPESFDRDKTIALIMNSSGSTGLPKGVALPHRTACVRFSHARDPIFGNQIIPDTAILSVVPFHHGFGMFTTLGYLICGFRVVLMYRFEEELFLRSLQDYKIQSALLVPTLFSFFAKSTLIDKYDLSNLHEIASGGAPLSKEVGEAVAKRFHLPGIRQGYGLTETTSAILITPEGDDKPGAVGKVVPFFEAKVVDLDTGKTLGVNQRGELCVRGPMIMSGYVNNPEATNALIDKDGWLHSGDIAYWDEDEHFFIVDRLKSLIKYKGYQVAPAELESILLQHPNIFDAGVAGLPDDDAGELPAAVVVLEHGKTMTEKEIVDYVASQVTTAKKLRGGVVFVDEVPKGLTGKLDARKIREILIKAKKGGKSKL

Clc1ccc(Nc2nnc(Cc3ccncc3)c3ccccc23)cc1
Potency: inactive

N=c1nc(N2CCCCC2)cc(N)n1O
Potency: inactive

C#Cc1cccc(Nc2ncnc3cc(OCCOC)c(OCCOC)cc23)c1
Potency: inactive

CNC(=O)c1ccccc1Sc1ccc2c(/C=C/c3ccccn3)n[nH]c2c1
Potency: 510 nM (active)

O=C1CCc2cc(OCCCCc3nnnn3C3CCCCC3)ccc2N1
Potency: inactive

O=C(NOC[C@H](O)CO)c1ccc(F)c(F)c1Nc1ccc(I)cc1F
Potency: inactive

CC(c1cc2ccccc2s1)N(O)C(N)=O (stereo not given)
Potency: inactive

NCCc1ccc(O)c(O)c1
Potency: inactive

O=c1n(CCCN2CCN(c3cccc(Cl)c3)CC2)nc2ccccn12
Potency: inactive

CC(C)(C)NCC(O)c1ccc(O)c(CO)c1 (stereo not given)
Potency: inactive

C1COC(NC(C2CC2)C2CC2)=N1
Potency: inactive

Oc1ccc(C2CNCCc3c2cc(O)c(O)c3Cl)cc1 (stereo not given)
Potency: inactive

CC(C)NCC(O)COc1ccc(COCCOC(C)C)cc1 (stereo not given)
Potency: inactive

Nc1ccc(S(=O)(=O)Nc2ccnn2-c2ccccc2)cc1
Potency: inactive

Cc1cn[nH]c1
Potency: inactive

OC(CN1CCC(Cc2ccc(F)cc2)CC1)c1ccc(Cl)cc1 (stereo not given)
Potency: inactive

Nc1nc2c(ncn2COCCO)c(=O)[nH]1
Potency: inactive

Cc1ccc(N(CC2=NCCN2)c2cccc(O)c2)cc1
Potency: inactive

N#Cc1ccc(C(c2ccc(C#N)cc2)n2cncn2)cc1
Potency: inactive

CN1CCN(CCCN2c3ccccc3Sc3ccc(C(F)(F)F)cc32)CC1
Potency: inactive

CCOC(=O)C1=C[C@@]2(CC)CCCN3CCc4c(n1c1ccccc41)[C@H]32
Potency: inactive

CCOC(=O)C1=C[C@]2(CC)CCCN3CCc4c(n1c1ccccc41)[C@@H]32
Potency: inactive

OC(CCN1CCCCC1)(c1ccccc1)C1CC2C=CC1C2 (stereo not given)
Potency: inactive

CC(C[N+](C)(C)C)OC(N)=O (stereo not given)
Potency: inactive

CCCc1nn(C)c2c(=O)[nH]c(-c3cc(S(=O)(=O)N4CCN(C)CC4)ccc3OCC)nc12
Potency: inactive
